Structures are written as SMILES. Screen size: about 310,000 compounds; about 3,900 (1.3%) were called active.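 Rule for the calls: active = compounds whose thallium flux B-score, printed positive for inhibition, exceeds three library SD while starting fluorescence stays within three; inactive = the rest.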 Many of the other results were omitted from the sample, so actives are more common in it than they were.

108 compounds from PubChem BioAssay AID2642 (Johns Hopkins Ion Channel Center, 2010) can be followed below.

Chain of Potassium voltage-gated channel subfamily KQT member 1 (Homo sapiens) (P51787 whole entry, looked up): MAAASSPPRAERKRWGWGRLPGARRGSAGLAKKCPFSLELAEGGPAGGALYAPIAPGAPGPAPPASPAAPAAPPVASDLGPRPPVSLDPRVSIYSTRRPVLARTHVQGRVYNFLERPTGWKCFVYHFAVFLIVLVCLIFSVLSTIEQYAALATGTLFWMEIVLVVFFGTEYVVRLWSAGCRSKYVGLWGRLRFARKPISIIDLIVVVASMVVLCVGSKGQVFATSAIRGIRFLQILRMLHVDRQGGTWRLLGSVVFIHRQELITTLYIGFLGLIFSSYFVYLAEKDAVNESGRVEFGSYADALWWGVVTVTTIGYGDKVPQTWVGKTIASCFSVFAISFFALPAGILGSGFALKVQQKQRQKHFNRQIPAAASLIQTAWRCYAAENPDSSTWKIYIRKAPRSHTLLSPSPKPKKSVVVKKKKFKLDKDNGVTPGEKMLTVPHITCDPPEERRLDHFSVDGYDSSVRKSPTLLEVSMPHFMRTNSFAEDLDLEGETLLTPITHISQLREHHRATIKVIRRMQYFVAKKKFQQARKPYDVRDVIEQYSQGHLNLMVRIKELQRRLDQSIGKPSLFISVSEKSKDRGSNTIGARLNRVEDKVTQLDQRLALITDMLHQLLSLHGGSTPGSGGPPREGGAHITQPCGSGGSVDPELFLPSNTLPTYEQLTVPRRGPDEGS

This test addresses Potassium voltage-gated channel subfamily KQT member 1 (Homo sapiens) (UniProt P51787). As to the kind of experiment: KCNQ1 potassium current blockers – cell-based, thallium flux, high-throughput, primary screen (AID 2642).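 Note: channel opened by potassium depolarization with thallium stimulus after 20 min compound exposure.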 The following applies: CHO-K1 KCNQ1, FluxOR thallium flux fluorescence, at 10 µM; active compounds read high.
In the case of `CCOC(=O)CN(C(=O)COc1nc(C)cc(C)c1C#N)c1ccc(Cl)cc1`, the B-score entry was “inactive”.

With `CCCOc1ccc2c3c(c(=O)oc2c1OCCC)CCC3`, the B-score was 8 (active).

In the case of `COc1ccccc1CNC(=O)C1Cc2ccccc2C(=O)O1` (stereo not drawn), the B-score entry was “inactive”.

As to `CC1=C(C)CC(C(=O)NNC(=O)c2ccccc2O)C(C(=O)O)C1` (stereo not drawn), the B-score entry was “inactive”.

`COCCn1c(N)c(NCc2ccccc2)c(=O)[nH]c1=O`: the B-score entry was “inactive”.

In the case of `CS(=O)(=O)N(CC(=O)Nc1ccc(Cl)c(Cl)c1)C1CCCCC1`, the B-score is 7 (active).

In the case of `CCc1nc2nc(C)c(NS(=O)(=O)c3ccc4c(c3)CCCC4)c(=O)n2[nH]1`, the B-score entry is “inactive”.

In the case of `CCc1cc(C(c2ccccc2OC)N2CCOCC2)c(NC(=O)c2ccccc2)s1` (stereo not drawn), the B-score was 7 (active).

Consider `COC(=O)c1nc(NC(=O)c2ccc(C(C)(C)C)cc2)n[nH]1`, for which the B-score result is “inactive”.

In the case of `S=C(Nc1cccc(Cl)c1)Nc1ccc2c(c1)OCCO2`, the B-score was 8 (active).

Regarding `O=C(CN1C(=O)S/C(=C\c2ccccc2Cl)C1=O)NC1C=CS(=O)(=O)C1` (stereo not drawn), the B-score result is “inactive”.

As for `COc1ccc(C(CNC(=O)c2cccc(S(=O)(=O)Nc3ccccc3Cl)c2)N2CCOCC2)cc1` (stereo not drawn), the B-score result is “inactive”.

For `CC(C(=O)NC1CCCC1)N(c1ccc(Oc2ccccc2)cc1)S(C)(=O)=O` (stereo not drawn), the B-score result was “inactive”.

Consider `Cc1cc(OCc2cc(C(=O)NCc3cc(C(C)C)no3)no2)cc(C)c1Cl`, for which the B-score result was “inactive”.

Consider `CC(=O)Nc1ccc(NC(=O)C(C)OC(=O)C2CC(=O)N(CCc3ccccc3)C2)cc1` (stereo not drawn), for which the B-score entry is “inactive”.

With `Cc1cc(C=O)c(C)n1-c1ccc(NC2CCCCC2)c([N+](=O)[O-])c1`, the B-score was 14 (active).

As for `CCN(CC)CCn1cnc2c1c(=O)[nH]c(=O)n2Cc1ccccc1`, the B-score result is “inactive”.

Regarding `CCOc1ccc(NC(=O)CN(C)C(=O)c2c(C)noc2C)cc1OCC`, the B-score result is “inactive”.

As to `Cc1ccc(-c2noc(CSc3nnc(-c4ccccc4)n3C)n2)cc1`, the B-score result is “inactive”.

Consider `O=[N+]([O-])c1ccc(O)c(/C=N/Nc2ccccc2[N+](=O)[O-])c1`, for which the B-score was 9 (active).

Consider `NC(=O)C1CCN(C(=O)c2cn(-c3ccccc3)nc2-c2cccnc2)CC1`, for which the B-score entry is “inactive”.

For the compound `Cc1cccc(CN2CCC(n3nccc3NC(=O)c3ccccc3C)CC2)n1`, the B-score result was “inactive”.

Regarding `CCCCSc1[nH]c(=O)c(C(=O)OCC)cc1C#N`, the B-score entry was “inactive”.

As for `COc1ccccc1C(c1nnnn1CC1CCCO1)N1CCN(c2ccccc2)CC1` (stereo not drawn), the B-score result is “inactive”.

`CCC(=O)N1CCC(C(N)=O)(N2CCCCC2)CC1`: the B-score result is “inactive”.

As to `CC(C)CN(Cc1c(O)ccc2c(=O)c(-c3ccccc3)coc12)CC(C)C`, the B-score result is “inactive”.

Consider `O=C(N/N=C/C=C/c1ccccc1)C1CC1(c1ccccc1)c1ccccc1` (stereo not drawn), for which the B-score entry is “inactive”.

For the compound `CCc1nnc(NC(=O)CSc2nnc(COc3ccc(C#N)cc3)n2-c2ccccc2)s1`, the B-score entry was “inactive”.

As for `COc1ccc(-c2csc3ncnc(N4CCN(S(=O)(=O)c5ccccc5C#N)CC4)c23)cc1`, the B-score entry was “inactive”.

For `Cc1nnc(SCC(=O)Nc2ncc3c(n2)CC(C)(C)CC3=O)s1`, the B-score entry was “inactive”.

For `Cc1cccc(N2CCN(C(=O)c3cnn4c(C(F)F)cc(-c5ccccc5)nc34)CC2)c1C`, the B-score was 7 (active).

For the compound `CCCCn1ccnc1C(=O)c1cccc(S(=O)(=O)N2c3ccccc3CC2C)c1` (stereo not drawn), the B-score was 6 (active).

For the compound `CN1CCN(NC(=O)Nc2ccc(Br)cc2)CC1`, the B-score result was “inactive”.

With `COc1cc(CN2CCNC(=O)C2CC(=O)NCCc2ncccc2C)cc(OC)c1` (stereo not drawn), the B-score entry is “inactive”.

For the compound `Cc1nn2c(c1-c1ccccc1)N=C(c1ccco1)CC2c1ccccc1` (stereo not drawn), the B-score entry is “inactive”.

For the compound `CCOC(=O)N1CCN(C(=O)C2CCN(c3ncnc4c3sc3cccc(F)c34)CC2)CC1`, the B-score is 6 (active).

As to `CCCCSc1nc2ccccc2[nH]1`, the B-score entry was “inactive”.

For the compound `CCOc1cccc(=O)c2c(C)n(CC3CCCO3)c(C)c12` (stereo not drawn), the B-score result is “inactive”.

On to `CCOC(=O)C(C)n1cnc2scc(-c3ccc(C)c(C)c3)c2c1=O` (stereo not drawn), for which the B-score was 6 (active).

For `Cc1cc(C)cc(NC(=O)NC2CCCCCCC2)c1`, the B-score is 7 (active).

`Clc1ccccc1CSc1nnc(-c2ccco2)c(-c2ccco2)n1`: the B-score was 11 (active).

For `Cc1cc(Cl)ccc1NC(=S)NCCCN1CCCC1=O`, the B-score result was “inactive”.

With `Cc1cnc(C(=O)OCC(=O)NCCCc2ccccc2)cn1`, the B-score result was “inactive”.

On to `c1ccc(C2=Nc3cccc4cccc(c34)N2)cc1`, for which the B-score entry was “inactive”.

Turning to `O=C1CCC(=O)N1c1ccc(NCCc2ccccc2F)c([N+](=O)[O-])c1`, the B-score entry was “inactive”.

On to `Cc1c(OC(C)C(=O)N[C@@H](Cc2ccccc2)C(=O)O)ccc2c3c(c(=O)oc12)CCCC3` (stereo partly drawn), for which the B-score result was “inactive”.

For `CCCOc1cccc(C(=O)Nc2ccccc2C(=O)N2CCN(C)CC2)c1`, the B-score entry is “inactive”.

On to `Cc1ccc(-n2ncc(C(=O)NC3CC3)c2C2CCN(C(=O)OC(C)(C)C)CC2)c(C)c1`, for which the B-score result is “inactive”.

On to `NC(=O)c1cc(-c2cccnc2)nc2ccc(Br)cc12`, for which the B-score result was “inactive”.

As to `COc1ccc2c(c1)CCc1cn3ncc(C#N)c3nc1-2`, the B-score result is “inactive”.

On to `CCOC(=O)Cn1c(=O)n(Cc2ccc(OC)cc2)c(=O)c2cccnc21`, for which the B-score result is “inactive”.

For the compound `COc1ccc(CC(NC(C)=O)C(=O)NC2CCN(C(=O)c3ccc(Cl)cc3)CC2)cc1` (stereo not drawn), the B-score result was “inactive”.

Turning to `CCCCCCCCCCOC(=O)Cn1c(COc2cccc(OC)c2)[n+](C)c2ccccc21`, the B-score was 8 (active).

Turning to `CCC(=O)Nc1ccc(C(=O)Nc2ccc3c(c2)C(=O)N(CC2CCCO2)C3=O)cc1` (stereo not drawn), the B-score entry was “inactive”.

Take `CC(=O)Nc1cccc(NC(=O)c2ccc3c(c2)CCN3S(C)(=O)=O)c1`: the B-score result was “inactive”.

As to `CCOc1ccc(C(=O)NCC(=O)N2CCCCCCC2)cc1OCC`, the B-score result was “inactive”.

Take `Cc1cc(C)c(NC(=O)c2oc3ccccc3c2COc2ccccc2)c(C)c1`: the B-score was 10 (active).

As to `NS(=O)(=O)c1ccc(NC(=S)Nc2ccc(Br)c(Cl)c2)cc1`, the B-score is 8 (active).

With `O=C(Nc1ccncc1)Nc1ccc(F)cc1`, the B-score result was “inactive”.

For `Cc1c(Cl)cccc1NC(=O)NCCCN1CCCC1=O`, the B-score result is “inactive”.

As for `Cc1ccccc1Cn1c(=O)[nH]c2ccccc21`, the B-score entry was “inactive”.

Turning to `CCOc1cc(CN2CCCC(CO)(Cc3ccc(F)cc3F)C2)ccc1OC` (stereo not drawn), the B-score entry was “inactive”.

For the compound `Cc1nc(N2CCN(c3ccccn3)CC2)c2c(C)c(C(=O)Nc3ccc(F)cc3)sc2n1`, the B-score is 10 (active).

For `CC(=O)N/N=C/c1cc2c(cc1[N+](=O)[O-])OCO2`, the B-score result is “inactive”.

Turning to `O=[N+]([O-])/C=C/c1ccc2c(ccn2Cc2ccccc2)c1`, the B-score entry is “inactive”.

As for `COc1cccc(C(=O)Nc2nnc(S(=O)(=O)N(C)c3ccccc3)s2)c1`, the B-score entry was “inactive”.

With `c1ccc2c(C[n+]3csc4ccccc43)cccc2c1`, the B-score result is “inactive”.

On to `COCCSc1nnc(NC(=O)c2cc(OC)c(OC)cc2[N+](=O)[O-])s1`, for which the B-score result is “inactive”.

For the compound `O=S(=O)(NCCSc1ccccn1)c1ccc(Cl)cc1`, the B-score entry is “inactive”.

For `COCCN1C2=C(COC(C)(C)C2)C(=S)NC1c1ccccc1` (stereo not drawn), the B-score result is “inactive”.

Take `CNC(=S)N1N=C(c2ccccc2)CC1c1ccc(Br)cc1` (stereo not drawn): the B-score entry is “inactive”.

`COc1ccc(/C=C2/SC(=O)N(CCCCCC(=O)Nc3ccccc3C(=O)O)C2=S)cc1`: the B-score was 6 (active).

Regarding `COc1ccccc1N1CCN(C(=O)c2ccc(NC3=NC4CS(=O)(=O)CC4S3)cc2)CC1` (stereo not drawn), the B-score result is “inactive”.

As to `CCN(C(=O)COC(=O)c1sccc1C)c1c(N)n(Cc2ccccc2)c(=O)[nH]c1=O`, the B-score result was “inactive”.

Take `COc1ccccc1N(C)S(=O)(=O)c1ccc(Cl)c(C(=O)N2CCC(C(N)=O)CC2)c1`: the B-score result is “inactive”.

For `CC1CCc2c(c3ccccc3[nH]c2=O)O1` (stereo not drawn), the B-score entry was “inactive”.

`CC(C)(C)c1ccc(/C=C/C(=O)NC2CCS(=O)(=O)C2)cc1` (stereo not drawn): the B-score result is “inactive”.

As to `Cc1c(C(=O)OC(C)C)sc(NC(=O)c2cccnc2)c1C#N`, the B-score is 9 (active).

Take `CN(C(=O)CCNC(=O)Cn1ccc2ccccc2c1=O)c1ccc(Br)cc1`: the B-score entry is “inactive”.

As for `CCn1cnc2scc(-c3ccc(C)c(C)c3)c2c1=O`, the B-score result is “inactive”.

As to `CCCCOC(=O)Nc1nnc(CC(=O)NCc2ccccc2)s1`, the B-score result is “inactive”.

Take `Clc1ccc(C2[C@H]3CN(CC4CCCCC4)[C@H](c4ccccc4)C34CC2(c2cccnc2)C4)cn1` (stereo partly drawn): the B-score result was “inactive”.

Regarding `CCCCc1ccc(NC(=O)NCc2cccnc2)cc1`, the B-score result is “inactive”.

Turning to `O=C(NCCN1CCOCC1)c1ccc2c(c1)N(Cc1ccc(Cl)cc1)CCS2`, the B-score entry was “inactive”.

`CC(=O)N1CCC(C(=O)Nc2nc(-c3ccccc3)ns2)CC1`: the B-score result is “inactive”.

As for `CCOC(=O)c1sc(NC(=O)CSc2ncccn2)c(C#N)c1C`, the B-score result was “inactive”.

As for `O=C(NCCCN1CCCCC1)C1CC(=O)N(CCc2ccccc2)C1` (stereo not drawn), the B-score entry was “inactive”.

`Cc1ccc(-c2noc(CN3CCN(Cc4ccccc4)CC3)n2)cc1`: the B-score result was “inactive”.

In the case of `Cc1cc(=O)oc2cc(OCC(=O)N3CCN(c4ccc(F)cc4)CC3)c(Cl)cc12`, the B-score entry is “inactive”.

For `Cc1cc(OCC(=O)N2CCN(c3ncccn3)CC2)ccc1Cl`, the B-score result is “inactive”.

With `S=C(NCCCc1ccccc1)Nc1ccc(Br)cc1`, the B-score is 7 (active).

Consider `Cc1cc(Cl)ccc1OCCCC(=O)Nc1cccc(-n2cnnn2)c1`, for which the B-score result was “inactive”.

Turning to `COc1ccc(OCCNS(=O)(=O)Cc2ccccc2)cc1`, the B-score result was “inactive”.

On to `S=C(NCc1ccco1)Nc1ccc2c(c1)OCCO2`, for which the B-score result was “inactive”.

With `CCn1c(SCC(=O)Nc2ccc(OC)c(OC)c2)nnc1-c1c[nH]c2ccccc12`, the B-score entry was “inactive”.

As for `Cc1ccc(-c2noc(CC(c3ccccc3)c3ccccc3)n2)cc1`, the B-score is 7 (active).

Turning to `Cc1noc(/C=C/c2ccco2)c1S(=O)(=O)N1CCC(C(=O)N2CCc3ccccc32)CC1`, the B-score entry was “inactive”.

`c1ccc2c(c1)C(=NC1CCCCC1)NC2=NC1CCCCC1`: the B-score is 6 (active).

As for `NC(=O)C1CCN(C(=O)c2ccc3c(=O)n(Cc4cccc(Br)c4)c(=S)[nH]c3c2)CC1`, the B-score entry was “inactive”.

`CC(=O)c1c(C)n(-c2ccc(C)cc2)c2ccc(O)cc12`: the B-score result is “inactive”.

For `CC(C)[C@H](NC(=O)N1CCn2c1nc1ccccc12)C(=O)NCCc1ccccc1`, the B-score entry was “inactive”.

Turning to `O=C(CC1C(=O)NCCN1C(=O)c1ccc([N+](=O)[O-])cc1)Nc1cccc(Cl)c1` (stereo not drawn), the B-score result is “inactive”.

Consider `COc1ccc(C2NC(=O)C(=O)/C2=C(\O)c2ccc(Cl)cc2)cc1OC` (stereo not drawn), for which the B-score entry is “inactive”.

`CC(C)(C)OC(=O)N/N=C/c1cn(-c2ccccc2)nc1-c1cccnc1`: the B-score result is “inactive”.

As for `Cc1cccc(NC(=S)NCc2ccc3[nH]c4c(c3c2)CCCC4)c1`, the B-score was 6 (active).

For `O=C(COc1ccc(S(=O)(=O)N2CCOCC2)cc1Cl)N1CCOCC1`, the B-score entry was “inactive”.

`O=C(NN1CCOCC1)c1cccc(F)c1`: the B-score entry was “inactive”.

Take `COc1c(C)cc(C(=O)C2CCCN(S(=O)(=O)c3c(C)noc3C)C2)cc1C` (stereo not drawn): the B-score result was “inactive”.
